Test results taken from PubChem BioAssay AID1508600 (Functional Genomics Laboratory (NCATS/FGL), 2020).
The campaign covered roughly 53,000 sequences. About 3,700 (7%) were called active. The sample as a whole holds a higher share of actives than the screen did. A number with no mark means an inactive call.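 The calls were made as follows: active = gene knockdowns whose robust z-score for IL-1 alpha signal is at least 2 or at most -2, so actives lie on both sides; inactive = the rest.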

Assay: Components of the Cytosolic LPS Sensing Pathway: Gene Identification via Genome-wide siRNA Screen;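 also: robust z of the log signal after scaling to non-targeting control siRNA wells of the plate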
Conditions: RAW264.7 macrophages, IL-1a HTRF, actives lie on both sides, screened at 100 nM (by protocol), cells primed 5 h with Pam3CSK4 first
Outline: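 Three distinct siRNAs per gene were tested singly at 100 nM in RAW264.7 macrophages. Following Pam3CSK4 priming and 24 hour LipidA transfection, IL-1a secretion was read by HTRF.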
With GGCUCCAGUAAUUGAUAAATT against Sycp3 the z-score was -0.0955.
GGAAGCAAAAUAAAGAAACTT against Myo1e gave a z-score of 0.109.
In the case of CCUAUGCUAUGUAGUUUAATT against Adam21, the z-score is reported as 5.58 (active).
With GGGUGUUUGGUUGUGAUCUTT against Arhgap33 the z-score was -2.07 (active).
Sequence CCAUUAAAAACCCAGAGGATT against Lyve1 has a z-score of 0.0705.
GCUUCUUCUGUGAACUUCCTT against Olfr854 showed a z-score of -0.939.
Work on “CCCUCAUACCGCUUAGAACTT against Tctex1d4” yielded a z-score of -0.786.
For CGCCAAAAGUUCUUGCCAUTT against Olfr618, the z-score was -2.02 (active).
GGACAAAGAUAAUGGAAAATT against Erlec1 showed a z-score of 0.353.
CCUGUAUGGAGUAAUGGAATT against Eif4ebp3 gave a z-score of 0.13.
Sequence GGUUUGAAAUGAAACUUCATT against Nedd4l has a z-score of -0.0699.
Sequence GGACAACGGAUUUUAGGAGTT against Barhl2 has a z-score of 0.44.
In the case of GAUGUACUUGAUAAAGCCUTT against Ugt2b37, the z-score is reported as 3.68 (active).
Sequence GGUAGUCAUACAGAUAUGUTT against Hey2 has a z-score of 0.973.
In the case of GGAAGUAAAGGGAUUUAACTT against Ankrd46, the z-score is reported as 2.19 (active).
For GGCCGUACUAGAUUUUCUUTT against Olfr695, the z-score was 1.35.
With GGCAAUCAGCAUACCAACUTT against Thbs2 the z-score was -1.87.
Sequence GGACUAUUCUGAGAAUCCCTT against Olfr821 has a z-score of -1.69.
Sequence GGAGAUUAUUAACUUCACCTT against Hcn3 has a z-score of -0.895.
GGUAGUGAAAAUGAAGAGUTT against Gtf2h1 showed a z-score of 0.892.
GGUUUGUAGAGGCAUCAAGTT against Snph showed a z-score of -0.13.
GGAGACUGUCUAAUAAAAATT against Medag gave a z-score of 0.0572.
Work on GGGAUUUGCCAAAGAAUAGTT against AI597479 yielded a z-score of 0.875.
For GCCACAUCCUAUGUGAUGATT against Olfr1349, the z-score was -0.647.
Work on GGAGCUGUGCAAGAGGAAATT against Wnt16 yielded a z-score of 1.01.
Work on GGAUCGGUGAGAUUGUAGCTT against Phyhd1 yielded a z-score of -0.177.
Work on GCAUGUAUAACAGACCCAUTT against Tex47 yielded a z-score of 0.928.
For GCCUUAUCCUGAGAAUGGCTT against Lrrc47, the z-score was -0.61.
For GCCACCUAAUUUACAAUCUTT against Ccn3, the z-score was 0.573.
GGAUCAAGAAAAGAUGAAATT against Galnt1 showed a z-score of -0.858.
GGAAUGUUAACAAAGAGCATT against Sgcb showed a z-score of 0.8.
With GCAGUUGUCACUGGCAAGUTT against Aqp2 the z-score was 2.21 (active).
Work on CCCAUCAUCUUCCCAUUCGTT against Olfr146 yielded a z-score of -0.204.
For GGCUCGGACCAAAAAAAUUTT against Msantd3, the z-score was -1.33.
With GGCUGUACCAAUCUGACACTT against Pvalb the z-score was 0.318.
In the case of GGAGUGUGCCCUGAAAGAUTT against Psrc1, the z-score is reported as -0.215.
In the case of GGAAAUGAGCCAGGAUGGUTT against Cdca4, the z-score is reported as 0.0601.
In the case of CCAACCACAGGAUCAGAUGTT against Prrg4, the z-score is reported as 0.556.
For GGAACAAAGACAUUGCUUUTT against Sf3a3, the z-score was -2.77 (active).
With GGAAGUUAGCUCCUAAAUATT against Pirt the z-score was -0.383.
Work on GGAAAUCAAGCCCUACAUCTT against Col4a2 yielded a z-score of 0.152.
Sequence CCGACAUUCAACAAGAUUUTT against Mta1 has a z-score of -0.092.
For GGAGUUCCAGAAGCUUCUATT against Vwa3b, the z-score was -1.72.
With GGUGCGCUUCUAUGUUCCUTT against Ssrp1 the z-score was 2.38 (active).
For GGGUGUGACGAUUCUCACCTT against Olfr800, the z-score was 0.705.
In the case of GGGCAUUGCCAGGAAUUAUTT against Lrp1b, the z-score is reported as 1.31.
GGUGGUGUGUGAUGAGAAUTT against Pabpc6 gave a z-score of 0.649.
Sequence GGCUAUGCAGAUGGUACCUTT against Vil1 has a z-score of 0.871.
For GAGCUCCUCUGCUUUCUCUTT against Ms4a6d, the z-score was -2.74 (active).
For GGAGAUCAUCCACUUCCAGTT against Dbh, the z-score was 2.06 (active).
For GCCUCCAUUAUUUGUUCUGTT against Olfr1058, the z-score was -0.177.
For GGUUCGAGUUUCAUACUAUTT against Padi4, the z-score was 2.56 (active).
Work on GGAAUUUGAAUCACGUUUGTT against Hprt yielded a z-score of 1.72.
In the case of CGUUGAUGUGUAUUUAAACTT against Vopp1, the z-score is reported as 0.704.
With CGAAAAUCAAGCGGAAUUUTT against Zmiz1 the z-score was 2.49 (active).
GGGUUUGGUCUCAUAUAAATT against Samd7 showed a z-score of -0.618.
With CCUGUGGAUCCAUUUGUUCTT against Tex15 the z-score was -2.25 (active).
GGAAGACAACUGAACAUUUTT against Ralgds showed a z-score of 0.837.
Sequence GGAAGUCUGCCUGUUCUUGTT against Galnt10 has a z-score of 0.744.
Work on GGAAGUUAAUGGGUAAAGUTT against Olfr365 yielded a z-score of -1.67.
In the case of GGUGGAGAAGCAGAUGCUUTT against Nek2, the z-score is reported as 2.25 (active).
In the case of GGCGACACAAUAAGACAGATT against Wdr19, the z-score is reported as 0.648.
In the case of GGGUUCUUUCACUGAACGATT against Pskh1, the z-score is reported as 0.9.
Sequence GAACUUUGCCAUUGAUUUGTT against Ndufs6 has a z-score of 1.63.
For GGGUUUCUGUUAAUCCACATT against H3c8, the z-score was -1.38.
Work on GGCCAGACACUACAGGUAATT against Aldh16a1 yielded a z-score of 0.0594.
In the case of GGAUGGUUUUCAUUUGCUUTT against Cd300ld, the z-score is reported as -0.606.
GGGUUUUCGGGAGAUCUGUTT against Ltbp4 gave a z-score of -0.44.
GGAAGGAACCGUUCUAUAATT against Serpinc1 gave a z-score of 0.221.
